# Screens as filed in PubChem.
# This excerpt belongs to a sample that is enriched for hits.
# SARS PLP yeast: blocks SARS-CoV papain-like protease in a yeast assay; S. cerevisiae expressing SARS-CoV PLpro, growth rescue; Potency, µM (top dose mostly 32.9 µM), without a hit: top-dose activity, positive = growth rescue, actives largely listed as activators; actives 0.19% (n = 330,000); AID 485353; further: potency means the concentration at half of the fitted maximal effect; 0% is about no effect; nearly all actives have a fitted effect of over 55% in size
# Tb PYK inh: blocks Trypanosoma brucei pyruvate kinase. Q57TT1. TbPYK enzyme, Kinase-Glo Plus ATP luminescence, 45 min. Potency, µM (titrated, usually from 76.8 µM), for the others: at the highest dose activity, negative = inhibition, actives largely listed as inhibitors. actives 0.12% (n = 410,000); active means well fitted curve in the direction sought with a large enough effect; inconclusive means small, poorly fitted or top-dose-only effect, or another doubt; inactive means no such curve, though single readings can be large; an effect the other way counts as inactive or inconclusive; further: potency means the concentration at half of the fitted maximal effect; on the % scale 0 is the no-effect control and ±100 the full control effect; nearly all actives have a fitted effect of over 50% in size
#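 Luminescent Kinase-Glo Plus end-point after 45 min room-temperature reaction of T. brucei pyruvate kinase started with 130 uM ADP (final). Buffer TEA 50 mM pH 7.2 with KCl, MgCl2, BSA, Tween-20; titration-based qHTS with fitted concentration-effect curves.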
# LmPK inhibitor: inhibitors of Leishmania mexicana pyruvate kinase. Potency, µM (highest dose often 57.5 µM), without a hit: at the highest dose activity change, negative = inhibition, hits mostly inhibitors. purified LmPK, Kinase-Glo ATP luminescence, 1 h. Q27686. actives 0.37% (n = 290,000); active means well fitted curve in the direction sought with a large enough effect; inconclusive means small, poorly fitted or top-dose-only effect, or another doubt; inactive means no such curve, though single readings can be large; an effect the other way counts as inactive or inconclusive; further: potency means the concentration at half of the fitted maximal effect; on the % scale 0 is the no-effect control and ±100 the full control effect
# Target sequence (Q27686 whole entry, looked up): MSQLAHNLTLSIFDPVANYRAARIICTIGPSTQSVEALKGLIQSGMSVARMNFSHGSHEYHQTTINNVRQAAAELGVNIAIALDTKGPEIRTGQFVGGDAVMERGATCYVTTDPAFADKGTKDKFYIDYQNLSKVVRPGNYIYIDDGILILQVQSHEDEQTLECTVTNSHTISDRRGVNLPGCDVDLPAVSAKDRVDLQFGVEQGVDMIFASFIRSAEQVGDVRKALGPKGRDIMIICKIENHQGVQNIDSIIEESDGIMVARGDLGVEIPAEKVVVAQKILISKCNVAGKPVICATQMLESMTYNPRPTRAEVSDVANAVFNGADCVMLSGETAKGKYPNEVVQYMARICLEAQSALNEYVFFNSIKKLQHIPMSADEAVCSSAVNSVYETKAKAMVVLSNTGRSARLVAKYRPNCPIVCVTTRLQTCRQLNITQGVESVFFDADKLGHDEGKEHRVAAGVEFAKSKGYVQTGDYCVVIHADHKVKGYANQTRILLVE
#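 Kinase-Glo luminescence read after 1 h RT reaction of 0.1 nM LmPK with 0.5 mM PEP and 0.1 mM ADP. Activity scaled between uninhibited and enzyme-free controls.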
# NS1 inh: blocks influenza NS1 protein function | Potency, µM (top dose mostly 46.1 µM), for inactives: at the top dose activity, positive = more growth | actives 0.4% (n = 270,000) | AID 2326; further: potency means the concentration at half of the fitted maximal effect; actives are rising curves; nearly all actives have a fitted effect of over 50% in size
#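 A cell-based growth assay was used: compounds that relieve NS1-induced slow growth of budding yeast raise OD600. Assay medium was yeast nitrogen base with ammonium sulphate and -URA supplement, pH 6.0, with 2% galactose.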
# Cycloheximide cs: affects cycloheximide protein synthesis inhibition readout, counter-screen. max response, %. cell reporter, cycloheximide protein synthesis inhibition counterscreen. actives 12% (n = 300,000); in the data active means max response mostly above about 13%, no sharp cut-off; inactive means mostly below about 14%; further: read at 38.3 µM for the half of the compounds with a filed dose; 0% is about no effect
# Shiga toxin inh: Shiga toxin inhibition | inhibition, % at 38.7 µM | actives 9.2% (n = 290,000) | Vero cells, Shiga toxin protein synthesis inhibition reporter; in the data active means inhibition mostly above about 28%, no sharp cut-off; inactive means mostly below about 43%; further: 0% is about no effect
# Active calls of the source: *; u = inconclusive; x = no result shown. Unless noted, the call rests on the fitted dose curve.
SMILES,SARS PLP yeast,Tb PYK inh,LmPK inhibitor,NS1 inh,Cycloheximide cs,Shiga toxin inh
O=C(Nc1ccc2c(c1)OCO2)Nc1ccccn1,0%,-6%,-6%,x,55*,99*
Nc1nc(Nc2ccccc2)nc(C(F)(F)F)n1,0%,-1%,-3%,-38%,30*,47
CCc1ccccc1Nc1ncnc2c1cnn2-c1ccc(Cl)cc1,x,1%,x,x,x,x
COc1ccc(NC(=O)CN(C)C(=O)C2=NN(c3ccccc3)C(=O)CC2)cc1,-3%,1%,x,x,x,x
NC(c1csc(NC(=O)c2cccc(OC(F)(F)F)c2)n1)c1ccccc1Cl (centres undefined),x,3%,x,x,x,x
O=C(Nc1nc2c(F)cccc2s1)c1ccco1,-14%,3%,-14%,-139%,31*,28*
O=C(COc1ccc(Cl)cc1Cl)NC1CCSC1=O (centres undefined),4%,1%,3%,-2%,40*,131*
CC(Sc1ncnc2c1cnn2-c1ccccc1)C(=O)NCC1CCCO1 (centres undefined),-11%,-9%,-5%,-5%,20*,64
O=C1CCCc2nc(N3CCN(C(=O)c4ccco4)CC3)ncc21,-7%,4%,3%,14%,20*,25*
Cc1ccccc1C1CCCN(Cc2nc(CC3CC3)no2)C1 (centres undefined),-1%,-7%,2%,5%,-5,29
COc1cccc(Cn2cc(C)cc(NC(=O)NCc3ccccc3)c2=O)c1,4%,-2%,6%,13%,15*,x
Cc1ccc(NC(=O)C(=O)NCc2ccc(/C=N/NC(=O)c3c(C)nc4ccccn34)o2)cc1,0%,-1%,-9%,-11%,28*,39
Cc1ccc2cc(CCNC(=O)c3cccs3)c(=O)[nH]c2c1,-10%,-1%,-4%,12%,25*,38
CN(C)/C=N/c1sc2c(c1C#N)CCC2,4%,-7%,1%,-10%,43*,13
COC(=O)c1ccccc1NC(=S)NC(=O)C1CC1,29%,-3%,9%,3%,5,-15
O=C(/C=C/c1ccccc1)N1CCC(Cc2ccccc2)CC1,-6%,-5%,-3%,-75%,30,41
CCCCCCCSc1nnc(-c2ccccc2N)c(=O)[nH]1,-19%,4%,-8%,x,0,21
CC(=O)c1nc(-c2ccccc2)sc1C,1%,1%,2%,x,26,77*
CSc1ccccc1-c1nnc(-c2ccc(Cl)c(Cl)c2)o1,1%,3%,-4%,-3%,19,5
Cc1ccc(S(=O)(=O)N2CCN(C(=O)c3ccc(N4CCCCC4)c([N+](=O)[O-])c3)CC2)cc1,4%,3%,-1%,7%,11,-8
Cc1cc(OC(C)C(=O)N2CCN(c3ccccc3)CC2)c2c(C)c(C)c(=O)oc2c1 (centres undefined),-2%,3%,6%,-7%,-3,17
COC(=O)c1cc2oc3ccccc3c2n1Cc1nc(-c2cccc(C)c2)oc1C,x,-5%,x,x,x,x
O=C(Nc1nc2c(s1)CCCC2)C1COc2ccccc2O1 (centres undefined),-45%,-4%,-13%,-117%,38*,45*
COc1ccc(CCNC(=O)c2cc3c(=O)n(C)c4ccccc4c3s2)cc1OC,x,3%,x,x,x,x
O=C(Nc1ccc2oc(-c3ccccc3)nc2c1)c1cc(-n2cnnc2)ccc1Cl,0%,0%,-1%,x,28*,84*
SMILES,SARS PLP yeast,Tb PYK inh,LmPK inhibitor,NS1 inh,Cycloheximide cs,Shiga toxin inh
CCOC(=O)c1ccc(NC(=S)N2CCSC2c2c(F)cc(F)cc2F)cc1 (centres undefined),-28%,-3%,-4%,4%,7,8
c1ccc(CNc2ccc(N3CCOCC3)cc2)cc1,0%,-38%,x,x,x,x
Cc1ccc(N=Nc2c(O)[nH]c3ccc(F)cc23)cc1,0%,3%,1%,-3%,50*,67*
CC1CCN(S(=O)(=O)c2cccc(C(=O)NCc3ccco3)c2)CC1,-1%,-2%,5%,4%,-3,-1
O=C(COC(=O)Cn1[nH]c(=O)c2ccccc2c1=O)NNC(=O)c1ccc(Br)cc1,-4%,-2%,x,x,x,x
COc1cc(OC)c(C(=O)OCC(=O)NC2CCCCCCC2)cc1OC,-5%,-5%,x,x,x,x
O=C(/C=C/c1cn(-c2ccccc2)nc1-c1cccnc1)c1ccco1,0%,-1%,-3%,-3%,25*,9
CSc1ncc(C(=O)Nc2ccc(C(C)=O)cc2)c(C)n1,1%,1%,-2%,2%,35*,80*
Cc1cc(NC(=O)c2ccc(Br)c([N+](=O)[O-])c2)no1,0%,-1%,-6%,x,20,28
COc1ccc(C(=O)N2CCNC(=O)C2)cc1S(=O)(=O)Nc1ccc(Br)cc1,-1%,-4%,x,x,x,x
O=C(NC(=S)N1CCCc2ccccc21)c1ccco1,0%,1%,5%,10%,33*,82*
CCN(C(=O)CSc1nc2ccccc2n1CC(=O)N1CCCC(C)C1)c1ccccc1 (centres undefined),x,-1%,x,x,x,x
O=C(CSc1ccc2nnc(-c3ccc(Cl)cc3)n2n1)N1CCCc2ccccc21,-12%,-25%,4%,6%,17*,24
CC(=O)NCCC(=O)Nc1cc(S(=O)(=O)N2CCOCC2)ccc1N1CCCC1,1%,0%,x,x,x,x
Cc1nc(CNC(=O)c2ccccc2OC2CCN(S(C)(=O)=O)CC2)cs1,1%,-18%,1%,4%,12,15
COCCCNC(=O)C1CCN(Cc2cc3ccccc3n2Cc2cccc(C)c2)CC1,x,-5%,x,x,x,x
Cc1c(C(=O)O/N=C(\N)c2ccccn2)cccc1[N+](=O)[O-],-3%,-16%,u,-43%,22*,28
Clc1ccc(-n2ncc3c(NCC4CCCO4)ncnc32)cc1 (centres undefined),-19%,2%,-3%,-69%,40*,50*
O=c1[nH]c(N/N=C\c2ccc3c(c2)OCO3)nc2ccccc12,-1%,-9%,-24%,8%,53*,54*
CN1CCN(C(=O)c2ccccc2-c2nc(-c3ccc(Cl)cc3)no2)CC1,3%,-3%,-1%,-41%,16,40
Cn1c2ccccc2c(=O)c2ccc(C#Cc3ccc(N)cc3)cc21,-29%,3%,-5%,-18%,26*,20
Cc1ccc(NC(=O)CCc2ccc(C)o2)cc1,-2%,-8%,-4%,-6%,16*,x
O=C(COc1cccnc1[N+](=O)[O-])c1ccc(Cl)s1,-2%,-17%,3%,1%,18*,29
Cc1ccc2nc(-c3ccc(F)cc3)c(CC3CCCCC3)n2c1,x,5%,x,x,x,x
CC(C)[C@H](NC(=O)c1ccco1)C(=O)OCC(=O)NC12CC3CC(CC(C3)C1)C2,6%,0%,-1%,x,21*,59*
CCCCN(CC)C(=O)c1ccc(Cl)c(Cl)c1,1%,-4%,2%,0%,14*,29
CSc1nnc(-c2ccc(Br)s2)n1C,-4%,2%,-1%,-5%,47*,69*
Cc1cc(C(=O)Nc2nc3ccc(S(C)(=O)=O)cc3s2)c(C)o1,-4%,-22%,-27%,9%,16*,30*
